This is an account of results in the OligoGym collection.
Also: reference of the scale not given here.

This assay addresses CHEK1. Briefly: pooled miR-30 sensor sort-seq; sequence = guide strand. As to conditions: shRNA.
Consider TTTGGTAAAGAATCGTGTCATT, for which the sensor-assay potency score (higher = more potent) is -0.878.
The same measure for TTAATCTTCAGGAAGTGTCTCT: 0.552; for TTTGTTGTACCATCTATCTTTT: -0.765.
The same measure for TTTTCTTCACTAGAAGCACTGT: 0.254.
In the case of TTTATTGATACAGATCTCTTTC, the sensor-assay potency score (higher = more potent) turned out to be 0.115.
On to TGATATAGTAACCTGATTCATA, for which the sensor-assay potency score (higher = more potent) was -0.794.
The same measure for TTCAGGAACTACTATTTGCAGT: -0.581; for TTTTCTGGTTTAATATCCCTGT: 0.0757.
For TTTCCAGTCAGAATACTCCTGA, the sensor-assay potency score (higher = more potent) was -0.0829.
The same measure for TATTTTATCATCCATTTCTAAC: -1.06; for TTTGTCTGCATCCAATTTGGTA: -0.969.
With TAAAGTACCACACATCTTGTTC the figure was -0.726; with TAACCTGATTCATACAACTTTT, -1.09.
The same measure for TTTTCTTCCATTGATAGCCCAA: -0.419; for TAACTGACTATTCAAAAGCATA: -1.68.
Take TAAAGAATCGTGTCATTCTTTT: the sensor-assay potency score (higher = more potent) was -0.659.
With TTGTCTGCATCCAATTTGGTAA the figure was -1.02; with TTCTGGTTTAATATCCCTGTGA, -0.58.
